This note sets out measurements from PubChem BioAssay.

Several values for one entry are separate records, joined by “and”; a condition that tells them apart may be missing. Equal values may be shown once. Some structures have more than one record in an assay (separate samples or runs), and their calls can disagree. Activity calls are given as the source filed them.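 Rule for the calls, unless noted: active = inhibition at or above 50% relative to wild type and mutant plate controls; inactive = inhibition below 50%.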

What is called inhibition is the relative decrease from the control value, in per cent.

Assay [1] is described as follows: inhibitors of TNFa-induced NFkB p65 translocation, primary screen, imaging, HUVEC, MLSMR starter and 10KST1 sets (AID 438;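 active = inhibition above 20% together with a positive visual image hit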;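 note: compound added about 3h40 before a 20 min TNFalpha stimulation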;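 for inhibition: signal is the nuclear over cytoplasmic p65 intensity ratio per well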). To be noted: HUVEC TNFa-induced p65 nuclear translocation; cell count: measured here: nuclei count (cytotoxicity indicator), at 2.08 µM; inhibition: at 2 µM, stronger effect = higher value, 0% TNFa-plus-vehicle, 100% no-TNFa wells.
Assay [2] in a line: reduction of polyQ htt aggregates in cells – imaging, exon1htt(103Q)mCFP cells, high-content imaging, primary screen (AID 483;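 active = visual image review flags a hit and inhibition of aggregation exceeds 20%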;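 note: compound exposure lasted 3 days before fixation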;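 for nuclei count: percent of the per-plate median nuclei count of sample wells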). To be noted: exon1htt(103Q)mCFP cell line, aggregate imaging, at 2 µM; inhibition of aggregation: stronger effect = higher value; nuclei count: measured here: cell count, toxicity.
Assay [3] is described as follows: endothelial E-selectin expression blockers – imaging, HUVEC, immunofluorescence, MLSMR starter and 10KST1 sets, primary screen (AID 487;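 active = visually confirmed hit in the image check and inhibition above 20%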;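 for inhibition: signal is fraction of cell area covered by stained E-selectin grains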;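 for nuclei count: 100% = median nuclei count of all wells on the same plate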). To be noted: HUVEC TNFalpha-induced E-selectin immunofluorescence imaging, at 2 µM; inhibition: stronger effect = higher value; nuclei count: measured here: cell number, toxicity.
The nature of assay [4]: Primary imaging screen for DUSP6 inhibitors that restore phospho-Erk in transfected HeLa cells, chemical complementation (AID 609;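 active = compounds giving at least 50% inhibition in the cell-based MKP-3 phosphatase rescue imaging test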;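 for inhibition: phospho-Erk level distribution per well compared with pooled transfected vehicle control wells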). To be noted: HeLa MKP-3 transfected, phospho-Erk imaging KS statistic, at 10 µM, cells stimulated with TPA for 15 min.
Assay [5] deals with Dual specificity protein phosphatase 6 (Homo sapiens) (UniProt Q16828). The description is as above. To be noted: HeLa MKP-3 transfected, phospho-Erk imaging KS statistic; at 10 µM; stronger effect = higher value; cells stimulated with TPA for 15 min.
Assay [6] addresses Voltage-gated potassium channel subunit beta-2 (Rattus norvegicus) (UniProt P62483). As to the kind of experiment: inhibitors of rat Kvbeta2 reductase activity – biochemical, NADPH fluorescence, primary screen (AID 622;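 active = fluorescence slope higher than the sample average by over 3 SD, cut at about -0.22 in these data, passing the limit was not always enough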;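 note: slope of raw intensity against log time taken from 70 to 1610 s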). To be noted: recombinant KvBeta, 4-cyanobenzaldehyde reduction, at 10 µM, stronger effect = higher value.
Assay [7] has the same target. The assay can be described thus: enhancers of rat Kvbeta2 NADPH turnover – biochemical, NADPH fluorescence, primary screen (AID 623;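 active = NADPH fluorescence slope more negative than the mean of all samples by about 3 SD, 99.7% confidence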;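 note: fluorescence intensity change per second fitted from 20 to 320 s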). To be noted: Recombinant KvBeta, NADPH fluorescence decrease slope, 10 min; at 10 µM; stronger effect = lower value.
Assay [8] concerns the target Alpha-2C adrenergic receptor (Homo sapiens) (UniProt P18825). As to the kind of experiment: compounds altering alpha2C-coupled GIRK flux – cell-based, HEK293 alpha2C/GIRK1/2, thallium flux, primary screen (AID 624;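 active = fluorescence slope after compound addition differing from the mean of all screened samples at 99.7% confidence, in either direction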;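 note: slope of fluorescence ratio to pre-addition baseline per second over 15 to 24 s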). To be noted: thallium flux BTC fluorescence, at 10 µM, actives lie on both sides.
Assay [9] can be described thus: inhibitors of larval lipid processing in zebrafish, primary screen, whole organism, PED6 fluorescence, gall bladder and intestine (AID 686;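 active = a full or partial loss of lipid-probe fluorescence in the fish gall bladder, intestine or both, judged by eye; inactive = no fluorescence loss, or compound toxic to the fish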;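 note: larvae 5 to 7 days old with five fish per well; signal comes from phospholipase A2 cleavage of quenched PED6 carried via bile; overnight exposure to compound and PED6 before scoring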). To be noted: Zebrafish larvae PED6 lipid processing, fluorescence scoring; screened at 20 µM (by protocol).
Assay [10] is described as follows: loss of swimming-algae plug formation – whole organism, Chlamydomonas reinhardtii, WT vs cilia-less mutant, absorbance, 96-well, primary screen (AID 463189).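 Note: 0% = wild type cc124 cells in DMSO and 100% = ciliumless bld1 mutant cells.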 To be noted: Chlamydomonas reinhardtii gravitaxis, OD600 absorbance, 2 days; at 10 µM; stronger effect = higher value.
Assay [11] in a line: blockers of RIG-like receptor reporter activation – cell-based, Sendai virus stimulus, luciferase, 10K MLSCN set, TLR/RLR signaling modifier project, primary screen (AID 602276;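 active = inhibition at or above 50% at 10 µM; inactive = inhibition below 50%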;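 note: firefly luciferase from ISG56 promoter only with Renilla not read in this screen; 0% = Sendai virus plus DMSO and 100% = medium plus DMSO without virus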). To be noted: HEK293 RL24 IRF3 luciferase reporter, at 10 µM, stronger effect = higher value.
Assay [12] is described as follows: TLR3 IRF3 reporter activation blockers – cell-based, poly I:C stimulus, luciferase, 10K MLSCN set, primary screen (AID 602277;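 active = inhibition of the reporter signal at or above 50%; inactive = inhibition below 50%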). To be noted: HEK293-TLR3 RL24 IRF3 luciferase reporter, at 10 µM, stronger effect = higher value. (Reporter assays use an easily measured gene product as a stand-in for the process of interest.)
Setting [13] is: measured here: cell density z-score.
Setting [14] is: measured here: nuclear c-Myc green intensity z-score.
The mark [15] stands for this setting: measured here: nuclear pErk red intensity z-score, stronger effect = higher value.

Sequence of Voltage-gated potassium channel subunit beta-2 (Rattus norvegicus) (P62483 whole entry, looked up): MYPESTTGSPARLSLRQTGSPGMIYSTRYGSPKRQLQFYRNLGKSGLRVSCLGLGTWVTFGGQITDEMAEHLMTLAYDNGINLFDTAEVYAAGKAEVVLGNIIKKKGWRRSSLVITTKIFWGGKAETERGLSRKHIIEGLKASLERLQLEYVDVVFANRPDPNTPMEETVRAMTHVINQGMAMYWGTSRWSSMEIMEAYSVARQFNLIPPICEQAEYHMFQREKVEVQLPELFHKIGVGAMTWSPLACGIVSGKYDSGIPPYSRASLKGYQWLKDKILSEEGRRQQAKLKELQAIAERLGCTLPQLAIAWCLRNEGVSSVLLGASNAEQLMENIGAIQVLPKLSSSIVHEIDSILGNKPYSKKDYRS
Sequence of Alpha-2C adrenergic receptor (Homo sapiens) (P18825 whole entry, looked up): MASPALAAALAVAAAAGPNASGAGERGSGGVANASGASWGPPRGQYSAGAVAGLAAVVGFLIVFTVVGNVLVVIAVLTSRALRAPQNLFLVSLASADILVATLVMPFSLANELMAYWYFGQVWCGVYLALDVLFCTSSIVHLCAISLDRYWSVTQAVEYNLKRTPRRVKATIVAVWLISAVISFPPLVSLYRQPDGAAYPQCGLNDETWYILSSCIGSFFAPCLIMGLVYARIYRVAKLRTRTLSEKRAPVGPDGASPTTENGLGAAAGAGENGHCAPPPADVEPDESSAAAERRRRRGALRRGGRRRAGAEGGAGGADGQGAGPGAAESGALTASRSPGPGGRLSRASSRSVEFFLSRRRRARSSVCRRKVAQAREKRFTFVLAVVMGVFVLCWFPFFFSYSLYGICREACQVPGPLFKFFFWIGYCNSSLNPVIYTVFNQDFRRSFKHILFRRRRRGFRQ
Sequence of Dual specificity protein phosphatase 6 (Homo sapiens) (Q16828 whole entry, looked up): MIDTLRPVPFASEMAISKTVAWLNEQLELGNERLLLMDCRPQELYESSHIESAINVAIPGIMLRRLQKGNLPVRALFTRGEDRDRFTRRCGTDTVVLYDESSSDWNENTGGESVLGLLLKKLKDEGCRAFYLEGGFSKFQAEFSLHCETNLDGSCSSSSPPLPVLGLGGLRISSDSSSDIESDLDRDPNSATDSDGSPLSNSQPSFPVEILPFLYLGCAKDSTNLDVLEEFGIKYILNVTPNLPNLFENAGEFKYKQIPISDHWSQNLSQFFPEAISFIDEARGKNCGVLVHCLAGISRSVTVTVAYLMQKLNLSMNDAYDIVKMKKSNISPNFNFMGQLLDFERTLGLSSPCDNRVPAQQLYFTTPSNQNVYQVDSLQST

Regarding `Cc1ccc(N(CC(O)CN2CCCC2)S(=O)(=O)c2ccc(C)cc2)cc1` (stereo not given), in assay [1], the cell count amounted to 415. The inhibition is -5.4% (inactive) in assay [1]; -210% (inactive) in [3]; 13.2% (inactive) in [5]; 7.07% (inactive) in assay [10]; -14.3% (inactive) in assay [11]; -1.97% (inactive) in assay [12]. Besides, the inhibition of aggregation in [2] is 8.3% (inactive). Moreover, the nuclei count in assay [2] is 97.4%; in [3], 148%. In addition, the z-score in assay [4] (setting [13]) was 1.32; in assay [4] (setting [14]), -1.19; in assay [4] (setting [15]) it was -0.796. Further, the fluorescence slope in assay [6] was -0.388 (inactive). Also, in assay [7], the NADPH fluorescence slope was -5e-05 (inactive). Also, in assay [8], the slope was 0.00478 (inactive). Besides, in assay [9], the result was inactive.
`CCOc1nc(-c2ccncc2)nc2ccccc12`: the cell count in assay [1] was found to be 416. For the same compound, the inhibition in assay [1] was 5.6% (inactive); in assay [3], -66.1% (inactive); in [5] it was 4.25% (inactive); in assay [10] it was 39.6% (inactive); in assay [11], 13.1% (inactive); in assay [12] it was 16.5% (inactive). The inhibition of aggregation in [2] is -55% (inactive). The nuclei count was 13.3% in assay [2] and 116% in assay [3]. Besides, the z-score in assay [4] (setting [13]) is -2.21; in [4] (setting [14]), -0.624; in [4] (setting [15]), 0.47. Moreover, the fluorescence slope in [6] was -0.322 (inactive). In addition, the NADPH fluorescence slope in assay [7] was 3e-05 (inactive). Besides, the slope in [8] is 0.00435 (inactive). For the same compound, in assay [9], the outcome was inactive.
Consider `CC(NCCc1ccc(O)cc1)C(O)c1ccc(O)cc1` (stereo not given), for which, in assay [1], the cell count was 713. In addition, the inhibition in assay [1] was -4.6% (inactive); in assay [3] it was -109% (inactive); in [5] it was 1.48% (inactive); in assay [10], 4.91% (inactive); in assay [11], 7.45% (inactive); in assay [12] it was 39.2% (inactive). Also, the inhibition of aggregation in assay [2] is -2.5% (inactive). Also, the nuclei count amounted to 107% in [2] and 123% in assay [3]. The z-score in assay [4] (setting [13]) was 0.779; in [4] (setting [14]), 0.516; in assay [4] (setting [15]), -1.29. The fluorescence slope in assay [6] was -0.474 (inactive). In assay [7], the NADPH fluorescence slope was -9.7e-05 (inactive). Besides, the slope in assay [8] is 0.00504 (inactive). Besides, the result in assay [9] was inactive.
As to `C=CCn1cnc2c(c1=O)c1nc3ccccc3nc1n2-c1ccc(C)cc1`, the cell count in [1] was found to be 548. Besides, the inhibition in assay [1] is -5.7% (inactive); in assay [3], -70.3% (inactive); in [5], -2.07% (inactive); in assay [10] it was 15.4% (inactive); in assay [11], 15.3% (inactive); in assay [12], 10% (inactive). Besides, the inhibition of aggregation in [2] is -8.4% (inactive). In addition, the nuclei count in assay [2] was found to be 100%; in [3], 132%. Moreover, the z-score in [4] (setting [13]) is -0.575; in [4] (setting [14]), -1.45; in assay [4] (setting [15]), 1.52. The fluorescence slope in assay [6] was -0.354 (inactive). For the same compound, the NADPH fluorescence slope in assay [7] is -6.7e-05 (inactive). Besides, the slope in assay [8] was 0.00438 (inactive). Also, the call in assay [9] was inactive.
Turning to `Cc1cc(C)c(C#N)c(SCc2[nH]nc3c2C(c2ccccc2)C(C#N)=C(N)O3)n1` (stereo not given), the cell count in assay [1] amounted to 633. Besides, the inhibition in [1] is -7.7% (inactive); in assay [3] it was -6.9% (inactive); in [5] it was -7.28% (inactive); in assay [10], 31.6% (inactive); in assay [11], 12.1% (inactive); in assay [12], 20.3% (inactive). In addition, the inhibition of aggregation in [2] was 5.8% (inactive). Besides, the nuclei count in [2] stood at 104%; in [3], 114%. For the same compound, the z-score in assay [4] (setting [13]) is 0.152; in assay [4] (setting [14]) it was -0.343; in [4] (setting [15]) it was 0.203. The fluorescence slope in [6] was -0.571 (inactive). Also, the NADPH fluorescence slope in assay [7] is 2.5e-06 (inactive). The slope in assay [8] is 0.00484 (inactive). The outcome in [9] was inactive.
For the compound `COC(=O)C1=C(N)Oc2cc(C)[nH]c(=O)c2C1c1ccncc1` (stereo not given), the cell count in [1] amounted to 415. The inhibition in assay [1] was -3.5% (inactive); in assay [3], -70.4% (inactive); in [5], 11.4% (inactive); in assay [10], 35.9% (inactive); in assay [11], 22.8% (inactive); in assay [12] it was 38.8% (inactive). The inhibition of aggregation in assay [2] was 5.1% (inactive). The nuclei count in assay [2] stood at 99.8%; in assay [3], 132%. Further, the z-score in assay [4] (setting [13]) is 1.07; in [4] (setting [14]), -0.647; in assay [4] (setting [15]), -1.1. Further, the fluorescence slope in assay [6] was -0.45 (inactive). For the same compound, in assay [7], the NADPH fluorescence slope is -0.000119 (inactive). Besides, the slope in [8] is 0.00625 (inactive). Also, the call in assay [9] was inactive.
In the case of `O=C1N[C@@H](Cc2cnc[nH]2)C(=O)N2CCC[C@@H]12`, the cell count in [1] stood at 563. In addition, the inhibition was -1.5% (inactive) in assay [1]; -32% (inactive) in [3]; -0.493% (inactive) in assay [5]; 10.3% (inactive) in assay [10]; 16.7% (inactive) in [11]; 33.3% (inactive) in [12]. For the same compound, in assay [2], the inhibition of aggregation is 17.2% (inactive). The nuclei count in assay [2] was determined as 95.1%; in assay [3] it was 119%. The z-score is -1.25 in [4] (setting [13]), 0.0399 in [4] (setting [14]) and -0.395 in [4] (setting [15]). The fluorescence slope in [6] is -0.516 (inactive). The NADPH fluorescence slope in [7] is -4.6e-05 (inactive). For the same compound, the slope in assay [8] is 0.0041 (inactive). In assay [9], the outcome was inactive.
Turning to `CC(=O)N=c1sc(S(N)(=O)=O)nn1C`, the cell count in [1] was found to be 541. The inhibition in assay [1] is -11.9% (inactive); in assay [3] it was -94% (inactive); in assay [5], 9.37% (inactive); in assay [10] it was 13.4% (inactive); in [11], 4.97% (inactive); in [12], 15.9% (inactive). For the same compound, the inhibition of aggregation in [2] is 7.8% (inactive). Moreover, the nuclei count stood at 88.8% in assay [2] and 104% in assay [3]. Besides, the z-score in assay [4] (setting [13]) stood at 0.515; in assay [4] (setting [14]), 1.15; in [4] (setting [15]), 1.01. For the same compound, the fluorescence slope in [6] was -0.454 (inactive). Moreover, in assay [7], the NADPH fluorescence slope is -6.4e-05 (inactive). Moreover, in assay [8], the slope was 0.00535 (inactive). Moreover, the call in [9] was inactive.
For the compound `CN(C)CCCN1c2ccccc2CCc2ccc(Cl)cc21`, the cell count in assay [1] came to 621. The inhibition is -7.8% (inactive) in assay [1]; -129% (inactive) in assay [3]; 7.39% (inactive) in [5]; 16.7% (inactive) and 70.6% (active) in assay [10]; 14.9% (inactive) in [11]; 13.5% (inactive) in assay [12]. The inhibition of aggregation in [2] was -25.6% (inactive). Further, the nuclei count was 113% in assay [2] and 124% in assay [3]. Moreover, the z-score in [4] (setting [13]) is -0.576; in assay [4] (setting [14]), 1.08; in [4] (setting [15]) it was 1.97. For the same compound, in assay [6], the fluorescence slope is -0.41 (inactive). Further, the NADPH fluorescence slope in assay [7] is 3.7e-05 (inactive). The slope in assay [8] was 0.00326 (inactive). Moreover, the outcome in assay [9] is “active; weak signal in gallbladder and intestine”.
Consider `N[C@@H](C(=O)N[C@@H]1C(=O)N2C(C(=O)O)=C(Cl)CS[C@H]12)c1ccccc1`, for which the cell count in [1] is 693. Further, the inhibition is -2% (inactive) in assay [1]; -84.8% (inactive) in [3]; 7.39% (inactive) in assay [5]; 21.4% (inactive) in assay [10]; 12.2% (inactive) in assay [11]; 28.5% (inactive) in assay [12]. In assay [2], the inhibition of aggregation was -5.3% (inactive). The nuclei count in assay [2] was 113%; in assay [3] it was 122%. The results for the z-score in [4] (setting [13]), in [4] (setting [14]) and in assay [4] (setting [15]) were -0.332, -0.293 and -0.889, respectively. For the same compound, in [6], the fluorescence slope is -0.441 (inactive). For the same compound, in assay [7], the NADPH fluorescence slope was -5.1e-05 (inactive). Moreover, in assay [8], the slope was 0.00559 (inactive). Also, the compound was called inactive in assay [9].
